In PubChem BioAssay:
The source made the active and inactive calls. Unless noted, no rule for the calls is given here.

How the values were obtained:
[1] = HepG2 liver cancer cell viability effects, profiling panel, resazurin fluorescence, 24 h, PK04 Diversity Set (AID 1172); settings: higher = more signal
[2] = basal S. cerevisiae growth modulation, no modifier, primary screen, OD600, strain BY4716, 24 h, basal condition (AID 1173); settings: OD600, 24 h, higher = more signal, called active from +8 up or from −8 down
[3] = MM1S myeloma cell viability, profiling panel, resazurin fluorescence, basal, 24 h, PK04 Diversity Set (AID 1174); settings: higher = more signal, called active from +8 up or from −8 down;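 also: MM1S multiple myeloma cell line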
[4] = molecular target: Dihydroorotate dehydrogenase (quinone), mitochondrial (Plasmodium falciparum (isolate 3D7)) (UniProt Q08210); experiment: PfDHODH enzyme inhibitors, primary screen, biochemical, C-terminal His tag, absorbance 600 nm (AID 1175); settings: DCIP absorbance 600 nm, higher = more signal, called active from +8 up or from −8 down;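 also: recombinant parasite enzyme with a five histidine tag at its C terminus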
Dihydroorotate dehydrogenase (quinone), mitochondrial (Plasmodium falciparum (isolate 3D7)), sequence (Q08210 whole entry, looked up): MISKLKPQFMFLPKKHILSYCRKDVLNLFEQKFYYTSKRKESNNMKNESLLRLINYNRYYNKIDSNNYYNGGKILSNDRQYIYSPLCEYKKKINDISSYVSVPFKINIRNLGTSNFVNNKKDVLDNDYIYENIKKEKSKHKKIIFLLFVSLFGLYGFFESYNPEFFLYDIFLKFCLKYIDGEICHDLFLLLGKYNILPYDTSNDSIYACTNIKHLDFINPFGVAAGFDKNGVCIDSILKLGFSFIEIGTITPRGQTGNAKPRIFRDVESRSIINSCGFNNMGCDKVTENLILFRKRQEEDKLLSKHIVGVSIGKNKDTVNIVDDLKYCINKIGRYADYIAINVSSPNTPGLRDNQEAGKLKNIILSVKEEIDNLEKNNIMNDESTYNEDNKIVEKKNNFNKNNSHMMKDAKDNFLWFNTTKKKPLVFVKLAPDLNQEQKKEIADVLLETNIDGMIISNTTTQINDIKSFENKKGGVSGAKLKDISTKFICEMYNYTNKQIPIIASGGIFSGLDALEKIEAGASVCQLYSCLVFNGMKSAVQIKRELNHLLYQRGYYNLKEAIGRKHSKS

[5] = P. aeruginosa biofilm formation inhibitors, primary screen, strain PAO1, LB-PBS medium, absorbance 600 nm (AID 1176); settings: P. aeruginosa PAO1 growth/biofilm, A600, 12 h; higher = more signal
[6] = S. cerevisiae RM11-1a growth modifiers, primary screen, strain RM11-1a, OD600, basal, 24 h (AID 1177); settings: OD600, 24 h, higher = more signal, called active from +8 up or from −8 down;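 also: cultures grown under basal conditions with no added stressor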
[7] = E. coli acrAB mutant growth effects, primary screen, E. coli filamentation inducers, strain DRC39, OD650, 24 h (AID 1178); settings: higher = more signal, called active from +8 up or from −8 down;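 also: growth measured as culture turbidity by optical density at 650 nm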
[8] = E. coli acrAB mutant growth effects, primary screen, E. coli filamentation inducers, strain DRC39, OD650, 48 h (AID 1179);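 also: screen aims at cell division blockers that make cells filament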; settings: E. coli DRC39 delta-acrAB growth, higher = more signal, called active from +8 up or from −8 down
[9] = RPMI8226 myeloma cell viability, profiling panel, resazurin fluorescence, basal, 24 h, PK04 Diversity Set (AID 1180); settings: higher = more signal;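 also: RPMI8826 multiple myeloma cell line at 5000 cells per well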
[10] = molecular target: E3 ubiquitin-protein ligase XIAP (Homo sapiens) (UniProt P98170); experiment: XIAP binders, primary screen, biophysical, small-molecule microarray, fluorescence 635 nm (AID 1181); settings: small-molecule microarray binding, higher = more signal;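 also: score merges 667 nm emission and signal to noise over triplicate slides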
E3 ubiquitin-protein ligase XIAP (Homo sapiens), sequence (P98170 whole entry, looked up): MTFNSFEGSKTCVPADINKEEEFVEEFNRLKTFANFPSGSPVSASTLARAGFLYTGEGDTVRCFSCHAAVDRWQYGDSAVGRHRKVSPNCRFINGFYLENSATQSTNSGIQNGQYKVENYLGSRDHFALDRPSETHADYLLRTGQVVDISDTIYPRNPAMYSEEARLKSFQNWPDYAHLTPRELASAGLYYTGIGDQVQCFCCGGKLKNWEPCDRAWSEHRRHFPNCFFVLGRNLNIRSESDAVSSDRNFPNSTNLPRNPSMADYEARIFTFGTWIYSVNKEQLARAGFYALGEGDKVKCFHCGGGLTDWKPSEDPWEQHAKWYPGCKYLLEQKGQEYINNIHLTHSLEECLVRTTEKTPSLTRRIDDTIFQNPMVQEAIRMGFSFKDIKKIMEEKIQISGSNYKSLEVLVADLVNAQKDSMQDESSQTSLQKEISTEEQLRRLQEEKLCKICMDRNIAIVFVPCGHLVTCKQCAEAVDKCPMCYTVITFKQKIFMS

[11] = tested on: XIP peptide (Xip251-270) binding; experiment: small-molecule binders of XIP peptide, primary screen, biochemical, small-molecule microarray, fluorescence 635/667 nm, 0.1 µg/mL protein (AID 1182); settings: fluorescent protein binding, 635 nm, higher = more signal, called active from +8 up or from −8 down
XIP peptide (Xip251-270) = experiment: small-molecule binders of XIP peptide, primary screen, biochemical, small-molecule microarray, fluorescence 635/667 nm, 0.5 µg/mL protein (AID 1183); settings: small-molecule microarray binding, fluorescence 635 nm; higher = more signal
[12] = Plasmodium falciparum growth inhibition, primary screen, strain 3D7, DAPI fluorescence, 100 nL (AID 1184);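 also: parasites grown inside human red blood cells in medium with human serum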; settings: P. falciparum 3D7 growth, 3 d, higher = more signal
[13] = molecular target: Homeobox protein Hox-A13 (Mus musculus) (UniProt Q62424); experiment: inhibitors of HoxA13-DNA binding, primary screen, biochemical, fluorescence polarization, labeled oligonucleotide (AID 1185); settings: 15 min, higher = more signal, called active from +8 up or from −8 down
Homeobox protein Hox-A13 (Mus musculus), sequence (Q62424 whole entry, looked up): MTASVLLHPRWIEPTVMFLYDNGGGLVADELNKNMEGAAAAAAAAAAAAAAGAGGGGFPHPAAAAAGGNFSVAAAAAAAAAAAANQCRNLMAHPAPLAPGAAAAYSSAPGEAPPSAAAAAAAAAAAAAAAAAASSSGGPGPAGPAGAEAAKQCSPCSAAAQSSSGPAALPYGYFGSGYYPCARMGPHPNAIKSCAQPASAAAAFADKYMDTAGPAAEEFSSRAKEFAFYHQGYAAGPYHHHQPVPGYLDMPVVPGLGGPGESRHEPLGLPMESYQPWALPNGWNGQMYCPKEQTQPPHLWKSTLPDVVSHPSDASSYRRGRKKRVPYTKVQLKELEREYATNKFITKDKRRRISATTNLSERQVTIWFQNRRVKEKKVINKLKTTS

[14] = inhibitors of hydroxyurea-induced Chk1 phosphorylation, primary screen, imaging, HeLa, phospho-Chk1 antibody, percent positive cells (AID 1186); settings: hydroxyurea-induced phospho-Chk1 immunofluorescence imaging, higher = more signal
[15] = inhibitors of hydroxyurea-induced Chk1 phosphorylation, primary screen, imaging, HeLa, phospho-Chk1 nuclear intensity (AID 1187); settings: hydroxyurea-induced phospho-Chk1 immunofluorescence imaging, higher = more signal

Compound	z-score [1]	z-score [2]	z-score [3]	composite z-score [4]	z-score [5]	z-score [6]	z-score [7]	z-score [8]	z-score [9]	composite z-score [10]	composite z-score [11]	composite z-score (XIP peptide (Xip251-270))	z-score [12]	z-score [13]	z-score [14]	z-score [15]
CC(C)NC(=O)[C@@H]1c2ccccc2C(=O)N(C2Cc3ccccc3C2)[C@H]1c1ccc(CO)cc1	0.785	0.0928 (inactive)	1.16 (inactive)	-0.427 (inactive)	-0.0528 (inactive)	0.744 (inactive)	0.859 (inactive)	0.95 (inactive)	1.59	0.133	0.536 (inactive)	0.787	-0.826	-1.94 (inactive)	-0.24 (inactive)	0.0987 (inactive)
CC(C)NC(=O)[C@@]1(C)c2ccccc2C(=O)N(Cc2cc(C(F)(F)F)cc(C(F)(F)F)c2)[C@H]1c1ccc(CO)cc1	0.121	0.0934 (inactive)	-1.21 (inactive)	0.356 (inactive)	0.224 (inactive)	0.784 (inactive)	0.162 (inactive)	0.23 (inactive)	-0.148	0.0868	0.281 (inactive)	0.427	-1.54	-3.76 (inactive)	-0.281 (inactive)	-0.197 (inactive)
CC(C)C(=C=CC[C@H](O)c1ccc(OCCO)cc1)CCO	0.933	-1.87 (inactive)	-0.69 (inactive)	-0.324 (inactive)	0.825 (inactive)	-0.269 (inactive)	-0.732 (inactive)	-0.794 (inactive)	-0.0148	0.223	0.427 (inactive)	-0.107	-2.19	-3.96 (inactive)	0.805 (inactive)	0.505 (inactive)
CC1CC/C=C\[C@H]2OC34C=CCN(C(C)(C)C)C(=O)[C@H]3N(C(C)CO)C(=O)[C@@H]4C2C(=O)O1 (some centres undefined)	0.0366	-0.623 (inactive)	-2.21 (inactive)	-3.09 (inactive)	-0.525 (inactive)	0.723 (inactive)	0.606 (inactive)	0.771 (inactive)	-0.0501	0.501	-0.323 (inactive)	-1.08	0.0549	-5.51 (inactive)	0.714 (inactive)	-0.0558 (inactive)
CN1C(=O)C2C=CC(C(O)c3ccco3)N(Nc3ccccc3)C2C1=O (centres undefined)	-0.86	1.35 (inactive)	-0.944 (inactive)	1.24 (inactive)	1.41 (inactive)	1.61 (inactive)	-0.436 (inactive)	-0.0442 (inactive)	-0.328	0.42	-0.225 (inactive)	0.343	-0.142	-3.54 (inactive)	-0.221 (inactive)	-0.752 (inactive)
CN1C(=O)C2C=CC(C(O)C3CC=CCC3)N(N(c3ccccc3)c3ccccc3)C2C1=O (centres undefined)	0.129	1.16 (inactive)	-1.17 (inactive)	-0.0647 (inactive)	0.599 (inactive)	0.595 (inactive)	-0.486 (inactive)	0.364 (inactive)	-1.06	-0.269	0.241 (inactive)	-0.283	-0.201	-1.18 (inactive)	0.451 (inactive)	0.0168 (inactive)
C=CCC(OC(C)=O)[C@@H]1[C@@H](N(Cc2ccc(-c3ccccc3)cc2)C(=O)c2cccc3ccccc23)c2cc(OCCCO)ccc2N1C(=O)c1ccc(-c2ccccc2)cc1 (some centres undefined)	-0.398	-0.467 (inactive)	0.395 (inactive)	-0.0355 (inactive)	-0.0391 (inactive)	-0.768 (inactive)	1.59 (inactive)	0.734 (inactive)	0.234	-0.411	-0.299 (inactive)	-0.321	-2.81	-1.22 (inactive)	-0.627 (inactive)	-0.234 (inactive)
COc1ccc(C#Cc2ccc3c(c2)[C@]2(C(=O)N3)[C@H](c3ccccc3OCCO)N3[C@H](c4ccccc4)[C@H](c4ccccc4)OC(=O)[C@H]3[C@@H]2C(=O)Nc2nc3ccccc3s2)cc1	-0.927	1.35 (inactive)	-0.545 (inactive)	-30.7 (active)	2.77 (inactive)	2.93 (inactive)	0.0225 (inactive)	0.132 (inactive)	-1.76	0.0471	0.881 (inactive)	0.68	-1.9	2.72 (inactive)	0.165 (inactive)	0.265 (inactive)
C=C[C@H](CO[Si](CC)(CC)CC)N(Cc1ccc(OC(C)=O)c(OC)c1)S(=O)(=O)c1ccc(Br)cc1	-0.423	-0.128 (inactive)	-0.649 (inactive)	-1.38 (inactive)	-0.649 (inactive)	0.292 (inactive)	0.93 (inactive)	1.67 (inactive)	-3.37	0.0487	1.38 (inactive)	0.88	0.378	0.476 (inactive)	-0.528 (inactive)	-0.508 (inactive)
